From PubChem
Most compounds without a hit are left out; they make up all but 8% or so of the library.
ELG1 repair inh – qHTS screen for small molecules that inhibit ELG1-dependent DNA repair in human embryonic kidney (HEK293T) cells expressing luciferase-tagged ELG1. HEK293T ELG1-luciferase reporter, luminescence, 16 h; DNA damage induced by 5-fluorouridine. Potency, µM (doses to about 46.1 µM), hits mostly inhibitors. 2.3% of 330,000 active. AID 504467, 2011; note: nearly all actives have a fitted effect of over 55% in size
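Cells (2,000 per well) received 5-fluorouridine plus test compound or DMSO and were incubated 16 hr at 37 °C, 5% CO2. Luciferase activity was read by luminescence 30 min after ONE-Glo addition; signal suppression marked inhibition of damage-induced ELG1 function.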
TSHR antagonist – Antagonists of the Thyroid Stimulating Hormone Receptor: HTS campaign. Thyrotropin receptor (Homo sapiens), P16473. TSHR-expressing cells, TSH-stimulated cAMP HTRF, 2 h; active compounds read low. activity change, negative = inhibition, % at 11.5 µM. 0.2% of 330,000 active. AID 504810, 2011;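 active = activity change below a set negative limit, meaning inhibition stronger than a set level, cut at about -70% in these data; inconclusive = activity change between two set negative limits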
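Freshly harvested TSHR cells receive pin-tooled compound, then EC80 TSH at 4nM final. After 2 hours at 37 deg C, antibody in lysis buffer and cAMP-d2 are added; 30 minutes at ambient temperature precede the HTRF read.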
VP16 counter – VP16 counterscreen qHTS for inhibitors of ROR gamma transcriptional activity. 3.5% of 310,000 active. Drosophila S2 Gal4-VP16 UAS-luciferase, luminescence, 20 h. Potency, µM (top dose mostly 53.6 µM), most hits filed as inhibitors;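 note: Gal4-VP16 expression switched on by copper sulfate through the metallothionein promoter; nearly all actives have a fitted effect of over 50% in size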
RORg inh – qHTS for inhibitors of ROR gamma transcriptional activity; Drosophila S2 Gal4-RORgamma UAS-luciferase reporter, 20 h; Potency, µM (series often up to 53.6 µM), most hits filed as inhibitors; Nuclear receptor ROR-gamma (Mus musculus), P51450; 5.4% of 310,000 active; note: nearly all actives have a fitted effect of over 60% in size
Target sequence (P51450 whole entry, looked up, the tested form may be a part): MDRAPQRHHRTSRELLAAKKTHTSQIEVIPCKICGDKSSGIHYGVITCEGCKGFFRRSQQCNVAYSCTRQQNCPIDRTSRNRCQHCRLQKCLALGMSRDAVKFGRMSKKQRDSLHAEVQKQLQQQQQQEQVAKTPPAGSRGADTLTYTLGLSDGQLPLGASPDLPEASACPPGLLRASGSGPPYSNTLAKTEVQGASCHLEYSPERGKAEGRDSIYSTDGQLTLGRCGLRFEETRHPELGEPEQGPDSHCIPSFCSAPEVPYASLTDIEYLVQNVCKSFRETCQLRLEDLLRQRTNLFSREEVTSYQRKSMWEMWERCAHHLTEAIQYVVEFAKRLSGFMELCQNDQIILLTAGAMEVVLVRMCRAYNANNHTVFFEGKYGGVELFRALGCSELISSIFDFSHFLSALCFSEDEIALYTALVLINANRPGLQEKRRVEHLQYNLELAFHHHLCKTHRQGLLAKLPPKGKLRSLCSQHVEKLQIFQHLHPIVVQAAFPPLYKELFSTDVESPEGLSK
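Compounds are pin-transferred onto Drosophila Schneider cells expressing a copper-inducible Gal4–ROR gamma transactivation domain fusion. After 1 hr, copper sulfate is added to 700 uM final; luciferase is read 20 hr later.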
Coupling enz – qHTS Assay for Inhibitors of Fructose-1,6-bisphosphate Aldolase from Giardia Lamblia: Coupling assay counterscreen | coupling enzyme system counterscreen, AmpLite Red fluorescence | activity change, negative = inhibition, % at 58.2 µM, hits read low | 0.67% of 290,000 active | AID 2472, 2010; in the data active = activity change below about -30%
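Final compound at 57.5 uM, incubated 10 min at RT with coupling enzyme reagent (glyceraldehyde-3-phosphate), then 20 min with substrate and AmpLite Red detection. Fluorescence read at 525/598 nm; tests interference with the coupling assay, not aldolase inhibition.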
Numbers stand for hits; . = inactive; ? = inconclusive; / = no result shown; [ ] = dose if it differs, or a comment. Unless noted, calls come from the whole dose curve; as a rule, active = well fitted curve in the direction sought with a large enough effect; inconclusive = small, poorly fitted or top-dose-only effect, or another doubt; inactive = no such curve, though single readings can be large; an effect the other way counts as inactive or inconclusive.

SMILES	ELG1 repair inh	TSHR antagonist	VP16 counter	RORg inh	Coupling enz
Cc1nc(N2CCN(C(=O)c3ccco3)CC2)c2c3c(sc2n1)CCC3	23µM	.	.	.[10 µM]	.
CCc1ccc(OC)c(S(=O)(=O)NCc2cccs2)c1	.	.	/	/	/
CCOC(=O)N1CCN(S(=O)(=O)c2ccc(C(=O)NNc3nc4c(C)cc(C)cc4s3)cc2)CC1	?	.	20µM	14µM	.
O=C(NC1=C(NC2CCS(=O)(=O)C2)C(=O)c2ccccc2C1=O)c1ccccc1 (stereo unspecified)	?	.	?	13µM	-62
O=C(O)/C=C\C(=O)Nc1ccc(Oc2ccccc2)cc1	.	.	.	.	.
Cc1ccc(N/C(N)=N/c2nc(C)cc(N3CCCCC3)n2)c(C)c1	16.4µM	.	?	.	.
CCOC(=O)C1CCN(Cc2ccc(O)c3ncccc23)CC1	?	.	5µM	2.8µM	.
Cc1ccc(COc2ccccc2C(=S)N2CCCC2)cc1	.	.	?	16µM	.
CC(=O)N1CCN(c2ccc(Oc3ncnc4sccc34)cc2)CC1	21µM	.	.	.	.
Cc1cc(NC2CCCC2)n2ncc(-c3ccccc3)c2n1	?	.	8.91µM	7.08µM	.
CCC(CC)C(=O)Nc1nnc(S(=O)(=O)N2CCCc3ccccc32)s1	.	.	.	.	.
N#CC1=C(N)C2=CCCC[C@H]2[C@H](c2ccc(Br)cc2)C1(C#N)C#N	.	.	5.01µM	?	.
Cc1ccc2c(c1)cc1c(=O)n(CC(=O)N3CCCC3)nc(C)n12	.	.	.	.	/
Cc1ccc(CS(=O)(=O)c2ncc(Cl)c(C(=O)Nc3nnc(C(C)C)s3)n2)cc1	?	?	7.1µM	?	.
C=CCNc1nc2c(c(=O)n(C)c(=O)n2C)n1CCCCCC	.	.	5µM	?	.
Cc1ccc(CN2CCc3c(OCC(=O)Nc4cc(C)ccc4C)cccc3C2=O)cc1	23.1µM	.	.	?	.
CCc1ccc(OCC(=O)NC(=S)Nc2cccc(CO)c2)c(Br)c1	?	.	10µM	11µM	.
CC(C)Cc1ccc([C@@H](C)C(=O)NS(C)(=O)=O)cc1	/	/	.	.	.
CC(=O)c1ccc(OCCCC(=O)Nc2cccc(-c3nn[nH]n3)c2)cc1	.	.	.	.	.
Cc1ccc(-c2nc(-c3ccccn3)no2)cc1Cl	?	.	5.62µM	3.55µM	.
CCCCNC(=S)N(C)/N=C/c1ccc(OCC(=O)Nc2c(C)cc(C)cc2C)c(OC)c1	?	.	.	.[10 µM]	.
COc1ccccc1N(C)S(=O)(=O)c1ccc(C)c(C(=O)NC(C)c2ccccn2)c1 (stereo unspecified)	.	.	/	/	/
Cc1ccc(OCc2cc(C(=O)NC(C)Cc3cccc(C)n3)no2)cn1 (stereo unspecified)	?	.	.	.	/
CC(C)(C)NC(=O)NC(=O)CN1CCN(c2ncc(C(F)(F)F)cc2Cl)CC1	7.3µM	.	.	.	.
O=C(NNC(=S)Nc1ccccc1Cl)C1CC1	.	.	?	11.2µM	.
SMILES	ELG1 repair inh	TSHR antagonist	VP16 counter	RORg inh	Coupling enz
CCn1ccnc1CN(C)C(=O)c1cc(COc2ccc(OC)c3ccccc23)on1	.	.	28µM	.	.
COc1ccc(N2CCN(C(=O)c3ccc(Cn4nc(C)c([N+](=O)[O-])c4C)o3)CC2)cc1	?	.	/	/	.
O=[N+]([O-])c1cccc(-c2cn(-c3ccccc3)c(=S)[nH]2)c1	.	.	11µM	2µM	.
COc1ccc(CNC(=O)CN2C(=O)COc3ccc(S(=O)(=O)N4CCC(C)CC4)cc32)cc1	.	.	.	.	.
Cc1ccc(S(=O)(=O)NNC(=S)NC(=O)c2ccc([N+](=O)[O-])cc2)cc1	.	.	?	.[10 µM]	.
O=C(NCc1cccc(Cl)c1)c1cc(COc2ccc3ncccc3c2)on1	?	.	10µM	.	.
CCOC(=O)C1=C(C)NC2=C(C1c1ccc([N+](=O)[O-])cc1)S(=O)(=O)c1ccccc12 (stereo unspecified)	10µM	.	.	.	.
COc1cc(OC)c(C2C(C(=O)O)c3ccccc3C(=O)N2C)cc1OC (stereo unspecified)	.	.	.	.	-39.9
CCN(Cc1ccccc1)C(=O)c1[nH]c2ccc(OC)cc2c1C	.	.	.	.	.
O=C(C[C@H]1C/C=C\CC[C@H](Cc2ccc(F)cc2)C(=O)OC[C@H]2CCCN2C1=O)N[C@@H](CO)Cc1ccccc1	.	.	/	/	/
O=C(c1ccccc1)C(Sc1ncn[nH]1)c1ccccc1 (stereo unspecified)	.	.	.	.	.
CCC(c1nnc(SCC(=O)Nc2nnc(-c3ccccc3)o2)n1Cc1ccccc1)N(C)C (stereo unspecified)	?	.	?	8.9µM	.
S=C(NCc1ccc2c(c1)OCO2)NCc1ccc2c(c1)OCO2	.	.	?	16µM	.
COc1ccc(Nc2nc(N)nc(CN3CCN(c4ccc(F)cc4)CC3)n2)cc1	.	.	.	.	.
COc1ccc(C(=O)C2CCN(C(=O)Nc3ccccc3C)CC2)cc1	.	.	.	.	.
Cc1ccc(-n2c(Cl)c(Cl)nc(Cl)c2=O)cc1	6.51µM	-95.3	5.01µM	2.82µM	.
C/C(=C\C1CCCCC1)C(NC(=O)c1cccnc1)c1ccc(-c2ccccc2)cc1 (stereo unspecified)	/	/	.	?	.
COc1ccc(-n2sc3c(c2=S)-c2cc(OC)ccc2NC3(C)C)cc1	.	.	.[0.365 µM]	.	.
CC(=O)N(C1CC(C)C(C#N)(C#N)C1(C#N)C#N)N(C)C (stereo unspecified)	.	.	.[10 µM]	7.9µM	.
CC(=O)N/C(=C\c1ccccc1)C(=O)OCC(=O)N(C)C1CCS(=O)(=O)C1 (stereo unspecified)	.	.	/	/	/
CC1=NN(C(N)=S)C(=O)C1N=Nc1ccc(Cl)cc1Cl (stereo unspecified)	?	.	0.63µM	0.45µM	.
COCCCn1c(=S)[nH]c2c(sc3ccccc32)c1=O	.	.	?	1.26µM	.
CN1CCN(Cc2nc(N)nc(Nc3ccc4c(c3)OCCO4)n2)CC1	?	.	.	.	.
C[C@H](NC(=O)[C@@H](N)Cc1ccc(O)cc1)C(=O)NCC(=O)N[C@H]1CSSC[C@@H](C(=O)O)NC(=O)[C@H](CO)NC(=O)[C@H]([C@@H](C)O)NC(=O)[C@H](Cc2ccccc2)NC(=O)[C@H]([C@@H](C)O)NC(=O)[C@H](CCCCN)NC(=O)[C@H](Cc2c[nH]c3ccccc23)NC(=O)[C@H](Cc2ccccc2)NC(=O)[C@H](Cc2ccccc2)NC(=O)[C@H](CC(N)=O)NC(=O)[C@H](CCCCN)NC1=O	/	/	.	.	.
O=C(O)c1cccnc1Sc1ccc(Br)cc1	.	.	.	.	.
COc1ccc(C(=O)/C=C2/C(=O)Nc3ccccc32)cc1	?	.	?	10µM	.
CC(=O)c1cccc(NC(=S)NCc2ccco2)c1	.	.	.	.	.
CCCCNC(=O)Nc1cc(C(F)(F)F)c[nH]c1=O	.	.	.	.	-43
CC1CCC2C(=O)OC(COc3ccc(C(C)(C)C)cc3)CN2C1c1ccc(Br)cc1 (stereo unspecified)	/	/	.[10 µM]	.[10 µM]	.
